Vc quorum ag: quorum light induction in luxS cqsA deficient V. cholerae; V. cholerae BH1578 lux reporter, luminescence, 6 h; activation, % at 18.7 µM; hit rate 0.16% among 350,000; in the data active means activation mostly above about 9.7%, no sharp cut-off
Mtb FBA inh: Mtb fructose-bisphosphate aldolase inhibition; P9WQA3; purified M. tuberculosis FBA, fluorescence read-out; inhibition, % at 1 µM; hit rate 2.3% among 360,000; AID 588726; in the data active means inhibition above about 27%;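 further: 0% = vehicle and 100% = reference inhibitor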
Target sequence (P9WQA3 whole entry, looked up): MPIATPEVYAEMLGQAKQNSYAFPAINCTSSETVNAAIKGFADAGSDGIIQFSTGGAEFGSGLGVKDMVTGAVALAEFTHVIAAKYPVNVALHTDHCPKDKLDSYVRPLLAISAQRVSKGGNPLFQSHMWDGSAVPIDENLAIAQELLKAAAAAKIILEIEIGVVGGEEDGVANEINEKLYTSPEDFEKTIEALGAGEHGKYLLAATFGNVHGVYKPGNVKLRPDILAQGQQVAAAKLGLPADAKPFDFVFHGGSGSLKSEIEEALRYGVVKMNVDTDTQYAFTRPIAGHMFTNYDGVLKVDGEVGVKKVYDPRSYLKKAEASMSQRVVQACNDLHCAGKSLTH
GDH-TPI inh: GDH-TPI coupled enzyme inhibition counter-screen; GDH-TPI coupled enzyme counterscreen, NADH absorbance; inhibition, % at 4.8 µM; hit rate 1.2% among 360,000; AID 588335; in the data active means inhibition above about 30%;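 further: 0% = DMSO wells and 100% = wells lacking the enzyme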
Mtb BioA inh: inhibitors of Mycobacterium tuberculosis BioA enzyme; purified M. tuberculosis BioA enzyme, plate reader; inhibition, % at 9.99 µM; hit rate 0.096% among 360,000; AID 602481; in the data active means inhibition above about 40%
Starred values were filed as active, the others as inactive; i = inactive; nt = not tested or not shown; + = active, no number. Hits are enriched below; roughly 3% of the tested compounds scored in any of these assays.

SMILES	Vc quorum ag	Mtb FBA inh	GDH-TPI inh	Mtb BioA inh
Cn1c(=O)c2cc(NC(=O)Cc3cccnc3)ccc2n1-c1ccc2ccccc2c1	i	3	8	1
CN(C)c1ccc(C(=O)N/N=C/c2ccccn2)cc1	-1	1	35*	-1
CN(C)CCCNc1nc2cc(-c3cccc(Cl)c3)sc2c(=O)n1C	0	1	14	1
CN(C)c1ccc(C(=O)c2ccccc2)cc1	-7	-4	31*	2
O=C(O)c1ccc(N/N=C/c2cc3cc4c(cc3nc2Cl)OCCO4)cc1	i	8	39*	1
C[C@H](CO)N1C[C@H](C)[C@@H](CN(C)C(=O)Nc2cccc3ccccc23)Oc2c(NC(=O)c3nc4ccccc4s3)cccc2C1=O	nt	nt	nt	-1
CN(C)c1ccc(/C=N/Nc2cccc(C(=O)O)c2)cc1	0	1	37*	-2
COc1ccc(C2SCC(=O)N2c2ccc(F)cc2)cc1 (centres undefined)	-1	0	5	0
C[C@H]1CN([C@@H](C)CO)C(=O)c2cc(NC(=O)Nc3ccc4c(c3)OCO4)ccc2O[C@H]1CN(C)C(=O)Nc1ccc(F)cc1	nt	nt	nt	-2
CCC(C)(O)c1[nH]c2ccc(C#N)cc2c1C (centres undefined)	i	6	18	1
Cn1c(=O)c2cc(NC(=O)NCCc3cccs3)ccc2n1Cc1ccccc1	i	141*	14	1
O=C(NCc1ccccn1)c1ccc(=O)oc1	0	8	38*	2
CC(=O)N[C@H]1CC[C@H](CCNC(=O)C2CC2)O[C@@H]1CO	nt	nt	nt	3
Cc1ccc(C(=O)N2CCN(c3ccc(C(F)(F)F)cn3)CC2)cc1	0	4	0	-1
O=C1N/C(=N\N=C\c2ccco2)SC1Cc1ccccc1[N+](=O)[O-] (centres undefined)	-3	-2	38*	nt
COc1cc(C(=O)NC(=S)NNC(=O)c2ccc3c(c2)OCO3)cc(OC)c1OC	i	0	32*	0
Cc1cc(C)n2nc3nc(N4CCCCC4)nc(-c4ccco4)c3c2n1	i	38*	16	0
COCC(=O)N1C[C@H](C)[C@H](OC)CN(C)C(=O)c2ccc(NC(=O)c3ccc(OC)cc3)cc2OC[C@@H]1C	nt	nt	nt	2
CCCCn1c(-c2ccccc2C)nc2cc3[nH]c(=O)c(C(C)C)nc3cc21	8	27	7	4
COc1ccc(C(=O)/C=C/c2ccc(OCc3ccccc3)cc2)cc1CSCC(=O)O	i	0	40*	23
COc1cccc(N/C=C(\C#N)c2ccc(OCCCF)cc2)c1	0	2	33*	-3
CCCNC(=O)c1c(N)n(-c2cc(OC)cc(OC)c2)c2nc3ccccc3nc12	-1	22	6	0
O=C(CN1C(=O)S/C(=C\c2cccs2)C1=O)Nc1ccc(O)c(C(=O)O)c1	0	0	38*	2
Cc1nc(N)sc1C(=O)N/N=C/c1c[nH]c2ccccc12	-2	-2	56*	-1
COC(=O)C1=CN(c2ccc(Cl)cc2)C=C(C(=O)OC)C1c1ccc([N+](=O)[O-])cc1	i	-1	2	-1
SMILES	Vc quorum ag	Mtb FBA inh	GDH-TPI inh	Mtb BioA inh
CC(C)CC#Cc1cnc2c(c1)C(=O)N([C@@H](C)CO)C[C@@H](C)[C@H](CN(C)C(=O)c1ccc(F)cc1)O2	nt	nt	nt	1
O=c1oc2cc(O)ccc2c2oc3cc(O)ccc3c12	1	+	35*	0
C[C@@H]1CCCCO[C@H](CN(C)Cc2ccc3c(c2)OCO3)[C@H](C)CN([C@H](C)CO)C(=O)c2cc(NS(C)(=O)=O)ccc2O1	nt	nt	nt	-1
CC12CCC(C(=O)N(CSC(=S)N/N=C\c3ccccc3)C1=O)C2(C)C (centres undefined)	6	5	42*	-1
CCC(=O)Nc1ccc2c(c1)OC[C@@H](C)N(Cc1ccccc1)C[C@H](C)[C@H](OC)CN(C)C2=O	nt	nt	nt	1
CO[C@H]1CN(C)C(=O)c2ccc(NC(=O)C3CCOCC3)cc2OC[C@H](C)N(C(C)=O)C[C@@H]1C	nt	nt	nt	0
Cc1ccc(/C=N/Nc2nc(C(C)(C)C)cs2)o1	i	-1	1	0
COc1nc(-c2ccccc2)cc(-c2ccc(OC)c(OC)c2)n1	i	21	36*	-1
C/C(=N\Nc1cccc([N+](=O)[O-])c1)c1cc2ccccc2o1	-1	0	2	nt
CCCC1Cc2[nH]c(=O)c(C#N)cc2CO1 (centres undefined)	-4	126*	30	-2
CCOC(=O)Cn1nc(C)n(-c2ccc(Cl)cc2)c1=O	0	0	11	nt
C(=C\c1ccccc1)/C=N/Nc1nc(N2CCOCC2)nc(N2CCOCC2)n1	i	-2	47*	nt

Bioassay records: PubChem, several laboratories
